The sequences below were run against HBB (assay: pooled miR-30 sensor sort-seq; sequence = guide strand). Conditions: shRNA.
Note: reference of the scale not given here.

Sequence	sensor-assay potency score (higher = more potent)
TCACTCAGTGTGGCAAAGGTGC	-1.09
TTCTTTGCCAAAGTGATGGGCC	-0.0247
TAGACCACCAGCAGCCTGCCCA	-0.865
ATTCTTTGCCAAAGTGATGGGC	-0.706
TTTGCCAAAGTGATGGGCCAGC	-0.758
AACTTCATCCACGTTCACCTTG	-0.552
ACCACCAACTTCATCCACGTTC	-1.74

The sequences below were run against HBD in the same assay as above. Conditions: shRNA.

Sequence	sensor-assay potency score (higher = more potent)
ATTCCTTGCCAAAGTTGCGGGC	-0.495
AATTCCTTGCCAAAGTTGCGGG	-0.612
ACTAAAGGCACCTAGCACCTTC	-0.765
AGCCACACCAGCCACCACCTTC	-1.62
TAGACCACCAGTAATCTGCCCA	-0.29
TTCACTTTGCCCCACAGGGCAT	-0.844
ACACACACCAGCACATTGCCCA	-0.428
ACCACCAACTGCATCCACGTTC	-1.79
AACAGCATCAGGAGAGGACAGA	-1.5
TCAGCTGAGAAAAAGTGCCCTT	-0.0837

What follows are sequences tested against HBM in the same assay as above. Conditions: shRNA.

Sequence	sensor-assay potency score (higher = more potent)
TGCGGGAAGTAGACCTTGGTGC	-0.583
AACACTGGATTAGCAGCGGAAA	-1.52
TCCACGTGCTGCACCGCCGCGC	-1.37
ATTAGCAGCGGAAAGTTGGCTG	0.235
TCAGGTCCCAGACCTGCGCGAT	-1.04
TGCACGGTGAACTCGTCCTGCA	-1.03
TGCATTTGCACGGTGAACTCGT	0.113
TTGTCCACGTGCTGCACCGCCG	-1.46
TGAACTCGTCCTGCAGGTGGGA	-0.648
TTGCACGGTGAACTCGTCCTGC	0.462
TTGGTGCTGGGGTACACCGTGA	-1.01
TTTGCACGGTGAACTCGTCCTG	0.188

What follows are sequences tested against HBQ1 in the same assay as above. Conditions: shRNA.

Sequence	sensor-assay potency score (higher = more potent)
TAGGTCGTCCAGGCGCTCCACG	-1.23
TGGGAGAAGTAGGTCTTCGTGG	-0.972
TGGGCTCTGACTTGTGAGGAGC	-1.65
AAGTCTCCGGGGTAGTGCCGGG	-1.01
TTGCTGCCCAGCTTCTTCCACA	-1.27
TAGACGCCGACGTTGCTGCCCA	-0.72
TTCCAGGGCCTCTGTCGTGTAG	-1.54
TGTCGTGTAGACGCCGACGTTG	-0.887
ATAACGTGGCTCAGGAACTTGT	-1.13
AGAAGTAGGTCTTCGTGGCGGG	-0.804

— the OligoGym collection
